Screening data from PubChem.
sEH inhibitor – inhibitors of human soluble epoxide hydrolase; recombinant human sEH enzymatic activity assay; inhibition, % at 2 µM; 91,000 tested, 0.34% active; AID 707; in the data active = inhibition above about 80%
Target sequence (P34913 whole entry, looked up): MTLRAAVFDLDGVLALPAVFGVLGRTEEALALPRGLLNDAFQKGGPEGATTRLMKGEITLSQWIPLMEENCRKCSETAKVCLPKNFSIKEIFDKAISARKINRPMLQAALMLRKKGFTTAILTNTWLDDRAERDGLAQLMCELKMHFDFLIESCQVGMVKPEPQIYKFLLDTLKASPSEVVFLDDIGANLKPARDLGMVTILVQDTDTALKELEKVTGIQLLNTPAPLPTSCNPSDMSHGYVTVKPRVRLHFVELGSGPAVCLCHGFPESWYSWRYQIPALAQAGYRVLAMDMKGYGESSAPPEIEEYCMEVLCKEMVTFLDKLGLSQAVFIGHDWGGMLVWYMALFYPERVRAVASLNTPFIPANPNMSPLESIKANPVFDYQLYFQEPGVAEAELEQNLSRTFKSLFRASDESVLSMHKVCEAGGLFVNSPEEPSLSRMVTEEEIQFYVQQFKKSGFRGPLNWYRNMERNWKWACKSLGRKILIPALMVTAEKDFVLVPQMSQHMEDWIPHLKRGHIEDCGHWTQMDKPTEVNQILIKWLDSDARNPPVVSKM
Measles CPE – protection of cells from measles virus. 140,000 tested, 1.5% active. protection (pct of control), % at 4 µM. Measles virus-infected cells, CPE protection, absorbance; in the data active = protection mostly above about 24%, no sharp cut-off; inactive = mostly below about 26%
MRP-1 activ – activates MRP-1. 140,000 tested, 0.61% active. H69AR cells + doxorubicin, viability rescue, CellTiter-Glo. AID 799. viability increase, % at 10 µM;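 active = viability gain under doxorubicin at or above a set limit, the compound median plus 3 SD, cut at about 4.7% in these data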;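 note: MRP-1 overexpressing cells given doxorubicin 25 µM after compound pretreatment; 18-22 h compound pretreatment then 72 h with doxorubicin before readout; 0% = doxorubicin-only wells and 100% = vehicle-treated cells without doxorubicin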
MRP resist rev – compounds reversing MRP-mediated drug resistance | differential viability (reversal), % at 10 µM | 85,000 tested, 0.04% active | H69AR cells + 2 uM doxorubicin, CellTiter-Glo, 72 h;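 active = viability drop by adding the cancer drug above about 55%, with treated viability meeting a 40% cutoff, limit read from the data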;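 note: viability without doxorubicin minus viability with 2 µM doxorubicin for each compound; larger differential means the compound sensitizes cells more to doxorubicin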
SDO1 yeast rescue – restores growth of sdo1-depleted yeast; z-score at 10 µM; AID 817; S. cerevisiae sdo1-depleted JHY4D growth rescue, OD600 30 h; hits give high values; pdr5 snq2 efflux-pump mutant strain; 140,000 tested, 0.21% active;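 active = z-score above 3 at both the 24 hr and the 30 hr optical density reads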;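 note: z-score against mean and SD of all compound wells on the same plate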
sEH activator – activators of human soluble epoxide hydrolase; activation, % at 2 µM; 91,000 tested, 0.04% active; purified human sEH enzymatic activity, activator screen; P34913; in the data active = activation above about 37%
Active calls of the source: *; / = not tested or not shown; [ ] = another dose, or the depositor's remark. A selection: hits, their analogues and other compounds. The true share with any hit is near 2.5%.

SMILES	sEH inhibitor	Measles CPE	MRP-1 activ	MRP resist rev	SDO1 yeast rescue	sEH activator
C=CCNC(=O)Nc1ccc2oc(C)nc2c1	3.3	3.1	-1.8	18.4	0.57	-5.2
CCCCN=CC1=C(O)C(C(=O)OC)C(C)(C)CC1=O (stereo not given)	/	6.1	0.9	0.6	-0.56	/
O=C(COc1cccnc1[N+](=O)[O-])Nc1ccc2c(c1)OC(F)(F)O2	/	4.2	5.5*	/	0.87	/
O=C(CNC(=S)N(Cc1ccccc1)Cc1cccnc1)NC1CCCC1	/	28.2*	-1.8	/	2.03	/
CCOC(=O)C1=C(C)Nc2nc(SCC)[nH]c(=O)c2C1c1ccncc1 (stereo not given)	4.0	6.2	-1.8	/	-0.48	-4.4
C/C(=N\NC(=O)CN1CCN(Cc2ccc(C)cc2)CC1)c1ccncc1	/	9.7	-1.8	/	0.87	/
COc1ccc(CCn2c(C)c(C(C)=O)c3cc(OC(=O)c4ccco4)ccc32)cc1OC	-3.0	10.2	-3.3	-3.2	0.37	3.8
Cc1cc(C)nc(SCC(=O)Nc2ncc3c(n2)CC(C)(C)CC3=O)n1	20.4	11.9	-2.0	-6.2	0.38	-19.6
Cn1c(NCc2ccccc2)nc2c1c(=O)n(Cc1ccc(Br)cc1)c(=O)n2C	/	13.1	0.3	19.0	-2.02	/
CNc1ncc(Cc2ccccc2)s1	/	6.5	-1.2	/	1.23	/
Cc1cc(C)c2nc(SCC(=O)NCCC3=CCCCC3)cc(C)c2c1	/	19.0	-1.0	/	0.49	/
COc1cccc(C(=O)Nc2ccc(F)cc2F)c1	0.8	44.9*	0.3	-3.7	0.64	-0.9
COC(=O)c1sccc1-n1cccc1C(=O)C(=O)N1CC(C)OC(C)C1 (stereo not given)	3.3	7.9	-2.1	-3.2	0.16	-5.2
CC(=O)Nc1cc(Cl)ccc1OS(=O)(=O)c1ccc(C)cc1	/	8.3	-0.4	/	0.68	/
CC1Cc2cc(-c3csc(NC(=O)Cc4ccccc4)n3)ccc2N1S(C)(=O)=O (stereo not given)	-12.4	71.3*	1.1	-9.1	-0.86	12.5
CCC(c1nnc(SCC(=O)N2CC3(C)CC2CC(C)(C)C3)o1)N(C)C (stereo not given)	-7.6	47.8*	-2.1	23.5	0.41	7.0
NC(=O)N1CCN(C(=O)c2ccco2)CC1	-5.6	2.8	-1.2	-0.8	0.36	3.6
COc1ccc(Cn2c(O)c(C=Nc3ccc(OC)cc3)c3ccccc3c2=O)cc1	/	7.3	6.4*	/	0.06	/
COc1ccc(-n2ncc3c(=O)n(CC(=O)N4c5ccccc5CC4C)cnc32)cc1 (stereo not given)	10.8	5.3	5.9*	-1.7	-0.78	-6.9
CC(=O)c1cccc(NC(=S)NC(=O)CC(C)(C)C)c1	-8.6	5.9	-4.6	/	0	10.7
O=C(CC(=O)N/N=C/c1ccccc1O)NCc1cccnc1	/	13.1	5.5*	/	1.44	/
O=C(Nc1cccc(C(F)(F)F)c1)c1cc(-c2cccs2)on1	/	66.7*	-1.9	/	-0.04	/
CCCCCn1c(SCC2CCCO2)nc2cc(C(=O)N3CCC(C(N)=O)CC3)ccc2c1=O (stereo not given)	/	55.2*	-3.7	16.8	1.32	/
O=C(NCCSCc1c(F)cccc1Cl)c1ccc(CN2CCOCC2)cc1	/	7.6	-1.2	/	-1.44	/
COc1cc(-c2nnc(-c3ccncc3)o2)ccc1OCc1ccccc1	9.2	90.7*	-5.1	-4.0	-1.38	-9.3
SMILES	sEH inhibitor	Measles CPE	MRP-1 activ	MRP resist rev	SDO1 yeast rescue	sEH activator
O=C(O)c1ccc(N2C(=O)C3ON(c4ccccc4)C(c4ccccc4F)C3C2=O)cc1 (stereo not given)	-47.7	31.4	-0.5	-2.6	0.53	43.8*
Clc1ccc(Oc2nc(N3CCOCC3)nc(N3CCOCC3)n2)cc1	-3.5	33.7*	-1.3	18.0	-0.96	5.8
COC(=O)C1=C(C)NC(=O)C1(NC(=O)CN1CCCC1=O)C(F)(F)F (stereo not given)	9.0	40.8*	-1.3	-6.7	0.65	-6.0
CC1(C)NC(=O)N(CCOCCOc2c(Cl)cc(Cl)cc2Cl)C1=O	-4.6	0.9	-0.3	6.6	0.55	4.3
COC(=O)c1ccc(NC(=O)C(=O)N2CCN(C(=S)NCCc3ccccc3)CC2)cc1	/	3.9	-0.8	/	0.53	/
Cn1c(Cl)cnc1C1CC(=O)c2cc(Cl)ccc2O1 (stereo not given)	/	5.1	-5.5	-0.9	-2.33	/
Cc1cc(C)c(C)c(OCCCN(C)C)c1	/	4.3	-1.9	/	0.15	/
Cc1ccc(Cn2ccc(NC(=O)c3noc4c3CCCCC4)n2)cc1	/	61.8*	4.7*	-0.2	-1.54	/
CC(C)c1ccc(NC(=O)COc2ccc(F)cc2C(=O)c2cnn(-c3ccccc3)c2)cc1	/	0.2	-3.4	/	-1.2	/
COc1cc(CNCCc2c[nH]c3ccccc23)ccc1OCc1ccc(F)cc1	-2.0	5.2	-5.6	/	-2.02	5.2
Cc1ccc(N2C(=O)CC3(CC4C=CC3C4)C2=O)cc1 (stereo not given)	/	52.6*	1.5	3.4	-1.22	/
CC(=O)NCCn1c(SCc2cc(F)ccc2F)nc2ccccc2c1=O	4.3	40.5*	-2.3	2.6	-0.7	-5.4
CC1CCN(C(=O)c2ccc(-n3cnnn3)cc2)CC1	-5.8	39.9*	-2.1	-15.1	0.72	9.9
COc1ccccc1/C=C(/C(=O)OCC(=O)Nc1cc(C)ccc1C)c1ccccc1	/	38.0	0.1	/	-1.05	/
Oc1ccc(Nc2nc(-c3ccc4ccccc4c3)cs2)cc1	-1.2	6.5	-6.6	-4.6	-2.1	0.6
CCn1c(SCc2nnc(-c3ccccc3)o2)nnc1-c1ccc(S(=O)(=O)N2CCCC2)cc1	-4.7	55.5*	2.6	16.3	-0.6	4.8
O=C(CCC(=O)OCC(=O)c1ccc(Cl)cc1)NC1CCCCC1	6.0	63.8*	-0.1	0.3	-0.12	-4.3
CCCCCCc1nc2ccccc2c(=O)n1NC(=O)c1c(O)c2cccc3c2n(c1=O)CC3	13.1	/	/	-44.8	/	-13.1
COCCN=C1Sc2nc3c(C)cccc3cc2CN1Cc1ccco1	-4.4	19.3	-2.6	-6.7	-0.77	2.8
O=C(Nc1ccccc1)c1cccc(C(F)(F)F)c1	/	12.2	-1.5	/	1.24	/
O=C(CCSc1nnc(-c2ccncc2)o1)Nc1ccccc1Cl	2.3	29.9*	-5.0	-3.0	1.1	-4.1
O=C(Nc1nccs1)c1cc(-c2ccccc2)nc2ccccc12	/	39.9*	-2.4	/	-1.25	/
O=C(COc1nc2ccccc2nc1N1CCOCC1)Nc1cccc(S(=O)(=O)N2CCCCC2)c1	/	5.5	-2.6	/	1.16	/
O=C(NCCC1=CCCCC1)C1CCN(S(=O)(=O)c2ccc(Br)s2)CC1	/	7.1	-3.0	/	-0.89	/
CC1=CCC(/C=N\Nc2nnc3c(n2)[nH]c2ccccc23)CC1 (stereo not given)	/	13.8	-0.7	/	0.65	/
CCCCOC(=O)C1=C(C)Nc2ncnn2C1c1ccc(OC)c(OC)c1OC (stereo not given)	7.7	2.0	-0.8	/	-0.19	-5.1
Oc1ccc(-c2nc(-c3ccc(O)c(O)c3)cs2)cc1	/	2.8	9.1*	-26.6	1.46	/
